Sampled rows, rich in hits. Any-hit rate of the full collection: about 2.4%.
Pol beta inh: qHTS Assay for Inhibitors of DNA Polymerase Beta; 340,000 tested, 1.3% active; P06746; Potency, µM (doses to about 114 µM), actives largely listed as inhibitors; Pol beta primer extension/strand displacement, fluorescence kinetic
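Curves were derived by four-parameter Hill fits of normalized qHTS data. The kinetic fluorescent primer-extension read was taken at 0 and 10 min after 50 nM substrate, following a 15 min room-temperature preincubation of 10 nM enzyme with compounds.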
FEN1 inh: qHTS Assay for the Inhibitors of Human Flap endonuclease 1 (FEN1) | Recombinant FEN1 flap cleavage, fluorescence, 15 min | P39748 | Potency, µM (titrated, usually from 114 µM), usual class: inhibitors | 390,000 tested, 0.35% active; also: nearly all actives have a fitted effect of over 65% in size
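FEN1 at 10 nM preincubated with compounds 15 min at room temperature, then flap DNA substrate added at 50 nM final. Signal read at 0 and 15 min; concentration-response fitted with four-parameter Hill equation.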
TDP1 block: qHTS Assay for Inhibitors of Tyrosyl-DNA Phosphodiesterase (TDP1) | Tyrosyl-DNA phosphodiesterase 1 (Homo sapiens), Q9NUW8 | 350,000 tested, 0.28% active | recombinant TDP1, AlphaScreen DNA substrate cleavage | Potency, µM (series often up to 130 µM), actives largely listed as inhibitors | AID 485290, 2010; also: nearly all actives have a fitted effect of over 40% in size
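Compounds were preincubated with Tdp1 (1 nM final) for 15 min at room temperature before substrate (15 nM final) started a 5 min reaction; beads (10 ug/ml final) were then added for 10 min before AlphaScreen detection.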
Pol eta inh-1: qHTS for Inhibitors of Polymerase Eta; DNA polymerase eta (Homo sapiens), Q9Y253; recombinant Pol eta, fluorescent DNA replication assay; Potency, µM (highest dose often 114 µM), hits mostly inhibitors; 390,000 tested, 1.2% active
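Pol eta (10 nM) was preincubated with compounds for 15 min at room temperature, after which fluorescent replication substrate (50 nM final) was added to start the reaction. Fluorescence was read kinetically at 0 and 10 min.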
Pol kappa inh-1: qHTS for Inhibitors of Polymerase Kappa; DNA polymerase kappa (Homo sapiens), Q9UBT6; 400,000 tested, 0.53% active; Potency, µM (top dose mostly 107 µM), actives largely listed as inhibitors; purified Pol kappa, fluorescent DNA synthesis assay, 10 min; AID 588579, 2011
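Kinetic fluorescence screen: compound preincubated 15 min RT with 10 nM enzyme; 50 nM substrate (final) initiates; reads at 0/10 min.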
POLI inh: qHTS for Inhibitors of Polymerase Iota | AID 588590, 2011 | Potency, µM (series often up to 115 µM), most hits filed as inhibitors | 390,000 tested, 1% active | DNA polymerase iota (Homo sapiens), Q9UNA4 | Pol iota fluorescent replication assay, 10 min
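Fluorescent replication assay read twice, at 0 min and 10 min after adding 50 nM (final) substrate. Enzyme (10 nM) and compounds were first incubated 15 min at room temperature; enzyme-free buffer wells were negative controls.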
PGK validate: qHTS for inhibitors of Phosphogylcerate Kinase: Hit Validation Screen; shares compounds with Pol kappa inh-1; TbPGK coupled GAPDH assay, Kinase-Glo luminescence; Potency, µM (highest dose often 57.5 µM), actives largely listed as inhibitors; 500 tested, 79% active; also: nearly all actives have a fitted effect of over 65% in size
Target sequence (P07378 whole entry, looked up): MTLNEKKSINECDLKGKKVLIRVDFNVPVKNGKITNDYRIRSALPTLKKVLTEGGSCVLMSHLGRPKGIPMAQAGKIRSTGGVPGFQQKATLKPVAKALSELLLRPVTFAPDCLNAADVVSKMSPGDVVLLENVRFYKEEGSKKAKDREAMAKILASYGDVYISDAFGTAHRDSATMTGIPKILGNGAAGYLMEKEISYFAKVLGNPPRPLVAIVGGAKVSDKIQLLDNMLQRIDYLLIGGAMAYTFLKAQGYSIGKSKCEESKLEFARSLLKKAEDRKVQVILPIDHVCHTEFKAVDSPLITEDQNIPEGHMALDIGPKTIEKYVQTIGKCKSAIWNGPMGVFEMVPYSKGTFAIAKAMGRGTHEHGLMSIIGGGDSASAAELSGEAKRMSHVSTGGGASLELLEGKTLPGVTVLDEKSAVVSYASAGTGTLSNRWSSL
POLI cherry-pick: qHTS for Inhibitors of Polymerase Iota: Confirmatory Assay for Cherry-picked Compounds | shares compounds with Pol kappa inh-1 | Pol iota primer extension, TAMRA/BHQ fluorescence | Potency, µM, usual class: inhibitors | 1,500 tested, 77% active | AID 720496, 2013
GALK confirm: Confirmation Assay for Inhibitors of Human Galactokinase (GALK). purified GALK, Kinase-Glo ATP depletion luminescence. AID 2015, 2009. 150 tested, 70% active. Potency, µM (highest dose often 115 µM), hits mostly inhibitors. shares compounds with Pol eta inh-1
Redox cycling: Confirmatory Assay for Inhibitors of Human Galactokinase (GALK): Phenol-HRP redox assay counterscreen; 150 tested, 40% active; Phenol red-HRP H2O2 redox cycling, absorbance 600 nm; Potency, µM (titrated, usually from 115 µM), usual class: inhibitors; shares compounds with Pol eta inh-1
HEK293 viability: Secondary Assay for Inhibitors of Human Galactokinase (GALK): HEK-293 Cell Viability Assay. shares compounds with Pol eta inh-1. HEK-293 viability, ATP luminescence (CellTiter-Glo), 24/48 h. Potency, µM (series often up to 46.1 µM), hits mostly inhibitors. 170 tested, 10% active
Pol kappa inh-2: qHTS for Inhibitors of Polymerase Kappa: Confirmatory Assay for Cherry-picked Compounds; AID 720501, 2013; Potency, µM, usual class: inhibitors; 920 tested, 76% active; purified Pol-kappa, fluorescent strand-displacement substrate; shares compounds with Pol eta inh-1
Pol eta inh-2: qHTS for Inhibitors of Polymerase Eta: Confirmatory Assay for Cherry-picked Compounds | 2,600 tested, 64% active | Potency, µM, actives largely listed as inhibitors | AID 720502, 2013 | shares compounds with Pol eta inh-1 | Pol eta primer extension, TAMRA/BHQ fluorescence, 10 min
Hits are given with their value; n = inactive; u = inconclusive; x = not tested or not shown; [ ] = dose if it differs, or a comment. Calls follow the shape of the dose curve; as a rule, active = well fitted curve in the direction sought with a large enough effect; inconclusive = small, poorly fitted or top-dose-only effect, or another doubt; inactive = no such curve, though single readings can be large; an effect the other way counts as inactive or inconclusive.

SMILES | Pol beta inh | FEN1 inh | TDP1 block | Pol eta inh-1 | Pol kappa inh-1 | POLI inh | POLI cherry-pick | Pol eta inh-2 | others
COC(=O)C/C=C\[C@@H](C)[C@@H](/C=N\OC[C@@H]1O[C@H](c2ccccc2)C=C[C@@H]1Oc1ccc(OC)cc1)OC | x | x | n[21 µM] | x | x | x | x | x
CC1=C(C(=O)N2CCOCC2)CC(CC(=O)NCc2ccco2)C(=O)N1Cc1ccccc1 (stereo not given) | x | x | x | n | x | x | x | x
COc1ccc(OC(C)C(=O)Nc2cccc(OC)c2)cc1 (stereo not given) | n | n | n | n | n | n | x | x
CC(C)(O)c1ccccc1CC[C@@H](SCC1(CC(=O)O)CC1)c1cccc(/C=C/c2ccc3ccc(Cl)cc3n2)c1 | x | n | x | u | n | 45µM | u | x | Pol kappa inh-2=84
O=C(O)c1ccc(/C=N/NC(=O)c2ccc(CN3c4cccc5cccc(c45)S3(=O)=O)cc2)cc1 | u | u | x | 22µM | u | 25µM | u | 60
COc1ccc(C(=O)Nc2ccncc2)cc1[N+](=O)[O-] | u | n | x | n | n | n | x | x
COc1ccc(C(CC(=O)N2CCCCC2)c2c(OC)cc(OC)c3c(-c4ccccc4)cc(=O)oc23)cc1 (stereo not given) | 25.1µM | n | x | 20µM | 50.1µM | 70.8µM | 42.3 | u
N#Cc1nc(Nc2cccc([N+](=O)[O-])c2)nc(NC2CCCC2)n1 | x | x | n | x | x | x | x | x
Cc1ccc(C(=O)NNC(=O)CSc2nnc3c(n2)[nH]c2ccc(F)cc23)cc1 | 5.01µM | n | n | 79.4µM | n | n | 18.9 | u | Pol kappa inh-2=18.9
O=C(O)c1cccc(N2C(=O)c3cc([N+](=O)[O-])cc4cc([N+](=O)[O-])cc(c34)C2=O)c1 | 6.31µM | 20µM | x | 3.98µM | 22.4µM | 2.24µM | 42.3 | 23.9 | PGK validate=10.3µM;Pol kappa inh-2=15
CN(C)c1ccc(C(=O)/C=C/c2cccnc2)cc1 | n | n | x | n | n | n | x | x
C=CCn1c(O)c(N=NC(=O)CNC(=O)/C=C/c2ccco2)c2ccccc21 | 14.1µM | u | u | 50.1µM | u | 28.2µM | 37.7 | 75.7
CCN(CC)c1ccc(/C=C2/SC(=O)N(C(C)C)C2=O)o1 | n | n | n | n | n | n | x | x
CCOc1ccc(C2CC(=O)Nc3nc(SCc4ccccc4C)[nH]c(=O)c32)cc1OC (stereo not given) | n | n | n | n | n | n | x | x
O=C1CC(c2ccccc2)CC2=C1C1(CCCCC1)N=C(Nc1nc3ccccc3o1)N2 (stereo not given) | x | x | n | x | x | x | x | x | HEK293 viability=n
CCCCCCNC(=O)c1cc(-c2ccco2)nc2ccccc12 | 7.9µM | n | n | 13µM | 50µM | u | 27 | 30
CC(C)(C)n1ncc2c(=O)n(Cc3ccc(Cl)c(OC(F)(F)F)c3)cnc21 | x | n | x | x | n | n | x | x
Cc1ccc(/C=C2/C(=O)c3ccc(C(=O)O)cc3C2=O)o1 | 25.1µM | 25.1µM | 3.55µM | 3.98µM | 5.01µM | u | 23.8 | 8.49 | Pol kappa inh-2=10.6
O=C(N/N=C/c1cccc(F)c1)c1cc(-c2ccco2)nc2ccccc12 | n | u | x | 2.2µM | 18µM | u | 8.4 | 13 | PGK validate=5.8µM
O=C(O)Cc1ccc(S(=O)(=O)N2CCCC2)s1 | x | n | 10µM | 7.1µM | 79µM | u | 47 | 30 | Pol kappa inh-2=12
O=C(CNC(=O)c1ccc(Cl)cc1)OC(C(=O)Nc1cc(C(F)(F)F)ccc1Cl)c1ccccc1 (stereo not given) | x | x | n | x | x | x | x | x
CCCc1cc(=O)[nH]c(SCc2nc(-c3ccccc3)no2)n1 | n | n | n | n | n | n | x | x
O=C(NNC(=O)c1ccc(NC(=O)c2ccccc2)cc1)c1ccc(F)cc1 | u | n | x | n | n | u | x | x
Nc1ccccc1S(=O)(=O)O | x | x | n | x | x | x | x | x
Cc1cc(C)n2c(SCC(=O)N(CCC#N)c3ccc4c(c3)OCCO4)nnc2n1 | x | x | x | 20µM | x | x | 26.7 | 47.8 | Pol kappa inh-2=16.8
SMILES | Pol beta inh | FEN1 inh | TDP1 block | Pol eta inh-1 | Pol kappa inh-1 | POLI inh | POLI cherry-pick | Pol eta inh-2 | others
O=C(NN=C1CCCC1)c1cc(-c2ccc(F)cc2)nc2ccccc12 | n | n | n | n | n | n | x | x
CCn1nc(-c2ccccc2C)nc2c(=O)n(C)c(=O)nc1-2 | x | n | n | x | n | n | 1.19 | 3.79
Cc1c(F)cccc1Cn1cnc2c(cnn2C(C)(C)C)c1=O | x | n | x | x | n | n | x | x
O=C(/C=C/c1ccc(O)c(O)c1)NC(=O)c1ccccc1O | 10µM | u | n | 7.9µM | 32µM | u | u | 60
Clc1cccc(C2=NC(c3cccs3)=Nc3ccc(Br)cc3N2)c1 | n | n | n | n | n | n | x | x
N#Cc1c(NC(=O)/C=C/C(=O)O)sc2c1CCN(Cc1ccccc1)C2 | 32µM | n | x | 28µM | n | n | 47 | 48 | Pol kappa inh-2=24
NS(=O)(=O)c1ccc(NC2=CC(=O)C(=O)c3ccccc32)cc1 | u | n | x | u | n | u | u | u | GALK confirm=15µM;Redox cycling=11µM;HEK293 viability=n

Screening results from PubChem BioAssay.
